# TDP1 inh = inhibitors of human tyrosyl-DNA phosphodiesterase TDP1 | Q9NUW8 | recombinant TDP1, AlphaScreen DNA substrate cleavage | Potency, µM (top dose mostly 130 µM), for the others: top-dose activity change, negative = inhibition, hits mostly inhibitors | 350,000 tested, 0.28% active | AID 485290; also: potency is read from the fitted curve at half-maximal effect; nearly all actives have a fitted effect of over 40% in size
# Target sequence (Q9NUW8 whole entry, looked up): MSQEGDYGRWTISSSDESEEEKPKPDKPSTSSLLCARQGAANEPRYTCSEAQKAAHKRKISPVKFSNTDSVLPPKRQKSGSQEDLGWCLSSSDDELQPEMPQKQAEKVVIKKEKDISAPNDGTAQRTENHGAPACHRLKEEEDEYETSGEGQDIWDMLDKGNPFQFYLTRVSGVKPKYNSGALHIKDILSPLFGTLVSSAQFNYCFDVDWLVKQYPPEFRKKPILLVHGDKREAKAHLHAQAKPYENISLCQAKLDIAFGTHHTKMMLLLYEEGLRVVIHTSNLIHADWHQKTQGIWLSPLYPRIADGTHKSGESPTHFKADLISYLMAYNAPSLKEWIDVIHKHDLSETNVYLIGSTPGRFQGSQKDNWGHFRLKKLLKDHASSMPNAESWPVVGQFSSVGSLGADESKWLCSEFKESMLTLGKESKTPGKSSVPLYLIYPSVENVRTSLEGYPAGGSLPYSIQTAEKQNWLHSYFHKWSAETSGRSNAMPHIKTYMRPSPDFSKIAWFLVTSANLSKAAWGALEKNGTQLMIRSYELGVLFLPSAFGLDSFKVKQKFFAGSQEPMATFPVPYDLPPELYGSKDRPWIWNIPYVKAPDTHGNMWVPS
#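 Tdp1 1 nM final; 15 min RT w/ cpd; substrate 15 nM, 5 min; beads 10 ug/ml, 10 min; AlphaScreen read. Neg ctrl: no enzyme.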
# IL-1B inflam inh = inhibitors of inflammasome signaling (IL-1 beta secretion); THP-1 LPS/ATP IL-1B secretion, AlphaLISA, 16 h; hits give low values; 360,000 tested, 4.7% active; activity change, % at 57.5 µM; in the data active = activity change below about -50%; inconclusive = mostly about -30% to -49%
#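 THP-1 cells pretreated 1 hr with compounds (up to 57.5 uM final), then stimulated with LPS (250 ng/mL final) plus ATP (1.25 mM final); secreted IL-1B measured by AlphaLISA after 16 hr, decreased signal indicating inhibition.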
# TDP1 cell noCPT = qHTS for Inhibitors of human tyrosyl-DNA phosphodiesterase 1 (TDP1): qHTS in cells in absence of CPT; DT40 Tdp1-/- hTDP1 cells, no CPT, ATP luminescence, 48 h; Potency, µM (top dose mostly 46.2 µM), inactives show top-dose activity change, negative = growth inhibition, usual class: inhibitors; 420,000 tested, 15% active; AID 686978, 2013; also: potency is read from the fitted curve at half-maximal effect; nearly all actives have a fitted effect of over 55% in size
#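 Camptothecin absent (DMSO only). Human TDP1-complemented DT40 knockout cells, 400 cells/well, 37 °C for minimum 48 hr; ATP measured via CellTiter-Glo, 30 min dark incubation, luminescence.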
# CtBP-E1A blk = blocks the CtBP interaction with E1A | AlphaScreen GST-E1A/His-CtBP binding, 1536-well; hits give low values | activity change, % (concentration not given with the values) | 340,000 tested, 0.49% active; in the data active = activity change below about -65%; inconclusive = mostly about -30% to -63%
#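 GST-E1A and His-tagged CtBP (125 nM each as 5X stock) were preincubated with pin-transferred compound for 2 h at 37 °C in the dark, then glutathione donor and nickel acceptor beads were added for 1 h before AlphaScreen reading.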
# Six1-Eya2 inh = inhibitors of human Six1/Eya2 interaction; AlphaScreen GST-Six1/His-Eya2 binding, biochemical; hits give low values; activity change, % (concentration not given with the values); 360,000 tested, 0.56% active; AID 651725; in the data active = activity change below about -65%; inconclusive = mostly about -30% to -63%
#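 GST-Six1 + His-Eya2 (5X stock: 250/500 nM); Tris pH 8.0, 300 mM NaCl, 0.05% BSA, 0.02% Tween 20; GSH donor/Ni acceptor beads; 1 h 37 °C dark; AlphaScreen readout.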
# TDP1 cell CPT = growth inhibition of DT40 Tdp1-/-;hTDP1 cells with camptothecin (screen for TDP1 inhibitors); chicken DT40 Tdp1-/-;hTDP1 cells + 20 nM CPT, ATP luminescence, 48 h; Potency, µM (doses to about 46.2 µM), for inactives: at the highest dose activity change, negative = growth inhibition, most hits filed as inhibitors; 420,000 tested, 12% active; AID 686979; also: potency is read from the fitted curve at half-maximal effect; nearly all actives have a fitted effect of over 55% in size
#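 Chicken DT40 Tdp1-/- cells stably complemented with human TDP1 were seeded at 400 cells/well in medium containing 20 nM camptothecin, exposed to pin-transferred compounds, and grown at 37 °C for at least 48 hr. Viability was read as ATP luminescence.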
# * = called active by the depositor; i = inactive; ? = inconclusive; / = not tested or not shown; [ ] = remark or other dose. The list is not random: actives were taken first. Their share in the collection is about 18%. Unless noted, calls follow the shape of the dose curve; as a rule, active = well fitted curve in the direction sought with a large enough effect; inconclusive = small, poorly fitted or top-dose-only effect, or another doubt; inactive = no such curve, though single readings can be large; an effect the other way counts as inactive or inconclusive. % is scaled to controls: 0 for no effect and ±100 for the full control effect.
SMILES,TDP1 inh,IL-1B inflam inh,TDP1 cell noCPT,CtBP-E1A blk,Six1-Eya2 inh,TDP1 cell CPT
CCN(CC)S(=O)(=O)c1ccc2c(c1)nc(-c1ccccn1)n2C,6%,-11,?,0,-16,-22%
O=C1C(=Cc2ccc(F)cc2)CCc2ccccc21,/,-13,21µM*,0,15,16µM*
CC(C)C[C@H]1CNC(=S)N1CC1CCN(CCCC2CCCCC2)CC1,/,-54*,?,-10,-3,18µM*
COc1ccc(S(=O)(=O)N2CCCCCC2)cc1N(C)S(=O)(=O)c1ccc(C)cc1,3%,-3,13µM*,18,6,?
O=C(Nc1cccnc1)C1=NN(C2CCS(=O)(=O)C2)C(=O)CC1 (stereo not given),5%,14,-26%,/,-8,-17%
CCOC(=O)Cn1nc(-c2ccc(Cl)cc2)ccc1=O,-1%,-9,?,8,-2,?
Cc1ccc(CNC(=O)C2CSC3(C)CCC(=O)N23)cc1 (stereo not given),-1%,3,1%,4,-4,-5%
CCOC(=O)c1nn(-c2ccc(F)cc2)c2nc(CC(C)C)c(C#N)c(=O)n12,-8%,11,-10%,13,1,7%
CC(O)(C(=O)c1ccccc1)c1ccccc1 (stereo not given),/,6,-16%,9,-1,-6%
CC(C)c1ccc(NC(=O)CN2C(=O)NC3(CCCCCCC3)C2=O)cc1,1%,-5,21µM*,2,0,21µM*
Cc1nnc(SCc2nnc(-c3cccs3)o2)s1,6%,2,1%,11,4,21%
CCOc1cc(/C=N/NC(=O)CSc2nncn2C)ccc1OC(=O)c1ccc(Cl)cc1,8%,-6,?,-28,-14,-19%
Cc1cccc(N=Nc2c(C)[nH]n(C(N)=S)c2=O)c1C,7%,/,/,/,/,/
CCN(C[C@H]1N[C@@](Cc2ccccc2)(C(=O)OC)[C@H]2C(=O)N(Cc3ccccc3)C(=O)[C@@H]12)C(=O)C1CCCCC1,0%,-18,13µM*,-13,-13,?
COc1ccc(COC(=O)CN2C(=O)NC3(CC(C)CC(C)(C)C3)C2=O)cc1F (stereo not given),-4%,-3,-19%,-2,-16,-6%
CCOc1ccc(NC(=O)Nc2cc(OCC(F)(F)F)cc(OCC(F)(F)F)c2)cc1,0%,-3,2.9µM*,-5,1,2.9µM*
O=C(c1cc(-c2ccccc2Cl)nc2ccccc12)N1CCN(c2ccccc2O)CC1,1%,-70*,?,-4,-23,18µM*
Cc1c2cnn(CC(=O)N3CCCCC3)c(=O)c2c(C)n1Cc1ccc(Cl)cc1,-5%,/,23µM*,/,/,23µM*
N#Cc1c(N)nc(SCC(=O)C23CC4CC(CC(C4)C2)C3)c(C#N)c1-c1ccc(Cl)cc1,6%,22,?,6,8,?
COc1ccc(NC(=O)CSc2nc(-c3ccccc3)c3ccccc3n2)cc1,0%,/,?,/,/,-13%
Cc1ccc(-c2csc(NC(=O)c3ccc4c(=O)n5c(nc4c3)CCCCC5)n2)cc1,3%,0,13µM*,0,5,10µM*
CCN(CC)CCN(Cc1cc2cc3c(cc2[nH]c1=O)OCCO3)C(=S)NCC(C)C,/,-62*,?,-3,-1,?
Cc1cc(C)c2c(n1)sc1c(N3CCN(CCO)CC3)ncnc12,4%,-77*,?,-15,-6,-29%
COc1ccccc1N1CCN(C(=O)CNC(=O)Cn2cnc3sc(C)c(C)c3c2=O)CC1,10%,8,?,-24,-17,-4%
O=Cc1cccnc1SCc1ccccc1,/,54,1.5µM*,7,1,2.3µM*
SMILES,TDP1 inh,IL-1B inflam inh,TDP1 cell noCPT,CtBP-E1A blk,Six1-Eya2 inh,TDP1 cell CPT
Cn1c(=O)c2c(nc(N3CCCCCC3)n2Cc2cccc3ccccc23)n(C)c1=O,8%,11,26µM*,-13,-7,?
O=C(NCC(=O)N1CCN(S(=O)(=O)c2ccccc2F)CC1)c1ccc2ccccc2c1,3%,5,?,-5,-2,-7%
CCn1nc(C(=O)Nc2ccccc2N2CCCC2)c2ccccc2c1=O,4%,-62*,?,?,-29,?
N#Cc1c(N)n(CCNC(=O)c2cccs2)c2nc3ccccc3nc12,7%,-20,?,?,?,-3%
COC1=C(N)C(=O)c2nc(-c3nc(C(=O)O)c(C)c(-c4ccc(OC)c(OC)c4O)c3N)ccc2C1=O,-3%,-106*,0.1µM*,?,?,0.041µM*
Cc1ccc2c(c1)N(C(=O)CCC(=O)N1CCN(c3ccccn3)CC1)CC(C)O2 (stereo not given),/,-12,?,-1,2,?
CN(C)c1ccc(/C=C/c2ncnc3ccccc23)cc1,/,/,16µM*,/,/,?
COc1ccc(-c2oc(=O)c3cc(OC)c(OC)cc3c2/C=C/c2ccc(OC(C)=O)cc2)cc1,1%,-25,9.2µM*,26,16,21µM*
COc1cccc(NS(=O)(=O)c2cc3[nH]c(=O)c(=O)[nH]c3cc2C)c1,3%,0,6%,/,8,0%
Brc1ccc(-c2c[n+]3c(n2-c2ccccc2)SCC3)cc1,/,/,5.8µM*,-9,-11,5.8µM*
NNc1nc2c(F)cccc2s1,8%,5,15µM*,-6,-15,?
CN(C(=O)c1cc2c(cc1Br)OCO2)c1cccc2ccccc12,/,27,21µM*,-15,1,?
COc1ccc2[nH]c3c(c2c1)CCN1C(=O)N([C@@H](C)C(=O)NC2CCCC2)C(=O)[C@]31C,/,-8,?,-7,-5,12µM*
Cc1ccc([N+](=O)[O-])cc1N/C=C1\CCc2ccccc2C1=O,5%,7,?,-16,-9,21µM*
C[C@@H]1CCC(=O)N(C[C@@H](C)CSc2ccccc2)CC1,/,3,?,/,6,?
CN(C)[C@@H]1C(=O)C(C(=O)NCN2CCCC2)=C(O)[C@@]2(O)C(=O)C3=C(O)c4c(O)cccc4[C@@](C)(O)C3C[C@@H]12 (stereo not given in full),/,/,-1%[21.1 µM],/,/,-15%[21.1 µM]
CC1=C(C(=O)OCC2CCCO2)C(c2cccc(C(F)(F)F)c2)C2=C(CC(c3ccco3)CC2=O)N1 (stereo not given),1%,-53*,?,12,-2,?
O=C(O)C1CCCCC1C(=O)Nc1ccc(S(=O)(=O)N2CCCCCC2)cc1 (stereo not given),/,-6,-16%,-15,13,-19%
COCCNC(=O)CCN1N=C(c2ccccc2)CCC1=O,/,-6,-5%,3,0,6%
